Reference: PubChem BioAssay AID504725 (Broad Institute, 2011)
Entries with a potency or affinity are not part of this list. Active and inactive are the calls of the source. How the calls were made is not given here.

These molecules were tested against KSHV LANA C-terminal domain (residues 932-1162) binding to LBS DNA (UniProt O40947) (assay: inhibitors of C-LANA binding to LBS DNA, dose response, biochemical, fluorescence polarization, cherry-picked samples (AID 504725)). Conditions: MBP-C-LANA / FAM-LBS DNA fluorescence polarization, percent change from plate compound-well median; series mostly up to 35 µM.

Compound | outcome
O=C(c1ccc2c(c1)CCN2S(=O)(=O)c1ccccc1)N1CCN(c2ccc(F)cc2)CC1 | inactive
CN(Cc1cnc2nc(N)nc(N)c2n1)c1ccc(C(=O)NC(CCC(=O)O)C(=O)O)cc1 (stereo not drawn) | inactive
CC(C)C(=O)N1CCN(c2ccccc2NC(=S)NC(=O)c2ccco2)CC1 | inactive
COc1ccc(-c2csc(NC(=O)CSc3nc(C)nc4sc(C(=O)O)c(C)c34)n2)cc1 | inactive
Cn1c(N)c(C(=O)COC(=O)c2ccc(Cl)c(S(=O)(=O)N3CCCC3)c2)c(=O)n(C)c1=O | inactive
CN(c1ccccc1)S(=O)(=O)c1cccc(NS(=O)(=O)c2cccc(C(=O)O)c2)c1 | inactive
O=C(NC1CCCCC1)c1cc([N+](=O)[O-])ccc1N1CCOCC1 | inactive
Cc1nnc(NC(=O)CN2C(=O)NC3(CCCC3)C2=O)s1 | inactive
COc1ccc(NS(=O)(=O)c2ccc(C)c(C(=O)N(C)Cc3ccc(OC)cc3OC)c2)cc1 | inactive
CSc1nc(SC(C)C(=O)O)c2c3c(sc2n1)COC(C)(C)C3 (stereo not drawn) | inactive
O=C1c2ccccc2C(Nc2ccc3c(c2)OCCO3)N1Cc1ccc2c(c1)OCO2 (stereo not drawn) | inactive
CC(C)Cn1c(N)c(C(=O)CSc2nnc(-c3ccco3)n2C)c(=O)n(C)c1=O | inactive
COc1c2c(nc3occc13)C(CCC(C)(C)O)(OC)C(O)CC2 (stereo not drawn) | inactive
O=C(/C=C/c1ccco1)Nc1ccccc1C(=O)Nc1cccc(C(=O)O)c1 | inactive
Nc1nc(C(F)(F)F)cc(=O)[nH]1 | inactive
CCCCN(C(=O)C(C)Oc1ccc(Br)cc1)c1c(N)n(CC(C)C)c(=O)[nH]c1=O (stereo not drawn) | inactive
CCOc1ccccc1N1CCN(C(=O)c2ccc3nc(N)sc3c2)CC1 | inactive
COC(=O)Cn1c(=NC(=O)c2sc3ccccc3c2Cl)sc2cc(S(N)(=O)=O)ccc21 | inactive
COc1cc(OC)cc(C(=O)NC2CC3CCC(C2)N3C)c1 (stereo not drawn) | inactive

Compound | outcome
Cn1cc(C(=O)c2ccc(Cl)cc2Cl)cc1C(=O)N/N=C(\N)COc1ccccc1 | inactive
S=c1[nH]nc([C@@H]2C[C@H]2c2ccccc2)n1-c1ccccc1Cl | inactive
O=C(c1cnn2c(-c3ccccc3)cc(-c3ccccc3)nc12)N1CCN(Cc2ccccc2)CC1 | inactive
CCN(C(=O)c1cccc(S(=O)(=O)N2CCc3ccccc32)c1)C1CCS(=O)(=O)C1 (stereo not drawn) | inactive
COc1ccc(CNC(=O)C2CCC(CNC(=O)[C@@H]3Cc4ccccc4CN3)CC2)cc1 (stereo partly drawn) | inactive
C/C(=N\NC(=O)CCc1c(C)n[nH]c1C)c1ccc([N+](=O)[O-])cc1 | inactive
O=C(OCC(=O)N1N=C(c2ccc(Cl)cc2)CC1c1ccco1)c1cccnc1 (stereo not drawn) | inactive
C=CCN1C(=O)/C(=c2\sc3nc(=O)c(Cc4ccccc4Cl)nn3c2=O)c2ccccc21 | inactive
Cc1cc(NS(=O)(=O)c2ccc(Nc3nc(-c4sc(N)nc4C)cs3)cc2)no1 | inactive
Cc1cccnc1NC1(C(F)(F)F)N=C2SCCN2C1=O (stereo not drawn) | inactive
CCNc1nc(NC(C)C)nc(NS(=O)(=O)c2ccc(N)cc2)n1 | inactive
CCOC(=O)N1CCN(C(=S)NC(=O)c2cccc(OC)c2)CC1 | inactive
O=C(O)C1(c2ccccc2)CCN(S(=O)(=O)c2ccc(Cl)s2)CC1 | inactive
COc1ccc(OC2CCN(S(=O)(=O)c3ccc(OC)cc3)CC2)cc1 | inactive
COc1cc(OC)cc(-c2c(-c3ccsc3)c3cc(Br)ccc3n2C)c1 | inactive
CC(=O)N(C(C)=O)N1C(=O)c2cccc3c(N4CCOCC4)ccc(c23)C1=O | inactive
CCN(CC(=O)NCc1cccs1)C(=O)c1ccc(S(=O)(=O)Nc2ccccc2C)cc1 | inactive
COc1cc(NC(=O)c2ccc(CNc3c(N4CCCC4)c(=O)c3=O)cc2)cc(OC)c1OC | inactive
CCCOc1ccc(C=Nc2ccc(OC)c(S(=O)(=O)N3CCOCC3)c2)c(O)c1 | inactive
